Sampled rows, rich in hits. Any-hit rate of the full collection: about 17%.
HepG2 viability – qHTS for Inhibitors of TGF-b: Cytotox Counterscreen; HepG2 CAGA-GFP viability, ATP luminescence, 18 h; Potency, µM (highest dose often 46.1 µM), for inactives: at the highest dose activity change, negative = cytotoxicity, actives largely listed as cytotoxic; hit rate 0.76% among 410,000; AID 588856, 2011
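CellTiter-Glo luminescence gave cytotoxicity after 18 hours at 37 degrees C. The cells were HepG2 CAGA-GFP in 1% FBS DMEM, stimulated with 500 pg/mL TGF-beta after compound addition. %Activity was normalised to no-cell wells (complete cell-killing) and DMSO (no toxicity), and curves were fitted and classified.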
DT40 TDP1 CPT – qHTS for Inhibitors of human tyrosyl-DNA phosphodiesterase 1 (TDP1): qHTS in cells in presence of CPT | chicken DT40 Tdp1-/-;hTDP1 cells + 20 nM CPT, ATP luminescence, 48 h | Potency, µM (doses to about 46.2 µM), inactives show at the top dose activity change, negative = growth inhibition, usual class: inhibitors | hit rate 12% among 420,000; note: % is set by controls: 0 for no effect and ±100 for the full control effect; nearly all actives have a fitted effect of over 55% in size
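Cell growth measured by CellTiter-Glo luminescence after a minimum 48 h, 37 C compound exposure with 20 nM CPT in Tdp1-knockout DT40 cells stably expressing hTDP1, seeded 400/well; qHTS titration format.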
HT1080 IDH1KD tx – qHTS for induction of synthetic lethality in tumor cells producing 2HG: qHTS for the HT-1080-IDH1KD cell line; Potency, µM (doses to about 46.1 µM), for inactives: at the top dose activity, negative = toxicity, actives largely listed as cytotoxic; AID 686971, 2013; HT-1080 IDH1 knockdown viability, ATP luminescence, 48 h; hit rate 2% among 360,000;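 note: 0% = DMSO wells and -100% = cell-free medium wells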
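HT-1080-IDH1KD cells (IDH1 knocked down), 750/well in RPMI with 5% FBS, treated with compound 48 h at 37 degrees C. Viability by CellTiter-Glo luminescence, normalised to DMSO and no-cell wells; concentration-response curves classed.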
HT1080-NT tox – qHTS for induction of synthetic lethality in tumor cells producing 2HG: qHTS for the HT-1080-NT fibrosarcoma cell line. Potency, µM (doses to about 46.1 µM), for inactives: top-dose activity, negative = less viability, usual class: cytotoxic. AID 686970, 2013. hit rate 1.6% among 360,000. HT-1080-NT fibrosarcoma viability, CellTiter-Glo ATP luminescence, 48 h;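 note: NT is the 2HG producing partner of a matched IDH1 knockdown line; 0% = DMSO-treated cells and -100% = media-only wells without cells; nearly all actives have a fitted effect of over 55% in size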
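750 cells/well, RPMI + 5% FBS; 2 h settle, compound pin-transfer, 48 h at 37 degrees C. CellTiter-Glo 10 min RT, luminescence. Normalized to DMSO and media-only wells.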
TGFb SMAD3 inh – qHTS for Inhibitors of TGF-b; HepG2 CAGA-GFP TGF-b/SMAD3 reporter, GFP fluorescence, 18 h; TGF-beta stimulated, 500 pg/mL final; Potency, µM (doses to about 46.1 µM), inactives show at the top dose activity, negative = inhibition, actives largely listed as inhibitors; hit rate 1.2% among 410,000; note: % is set by controls: 0 for no effect and ±100 for the full control effect; nearly all actives have a fitted effect of over 65% in size
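Inhibition was scored as loss of TGF-beta-induced (500 pg/mL final, 18 hours, 37 degrees C) GFP in HEPG2 cells carrying a CAGA-GFP reporter, in DMEM with 1% FBS. Well GFP was summed per cell; Activity was normalised to unstimulated and stimulated DMSO wells, then concentration-response fitting.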
TDP1 cell noCPT – qHTS for Inhibitors of human tyrosyl-DNA phosphodiesterase 1 (TDP1): qHTS in cells in absence of CPT; DT40 Tdp1-/- hTDP1 cells, no CPT, ATP luminescence, 48 h; Potency, µM (doses to about 46.2 µM), without a hit: at the highest dose activity change, negative = growth inhibition, hits mostly inhibitors; AID 686978, 2013; hit rate 15% among 420,000; note: % is set by controls: 0 for no effect and ±100 for the full control effect; nearly all actives have a fitted effect of over 55% in size
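Stably hTDP1-transfected Tdp1-null chicken DT40 cells were treated with library compounds minus camptothecin and grown for at least 48 hr at 37 °C, after which cellular ATP was quantified by luminescence.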
* marks the source's active call; other numbers are inactive results; ? = inconclusive; / = not tested or not shown; [ ] = dose if it differs, or a comment. Calls come from the whole dose curve; as a rule, active = well fitted curve in the direction sought with a large enough effect; inconclusive = small, poorly fitted or top-dose-only effect, or another doubt; inactive = no such curve, though single readings can be large; an effect the other way counts as inactive or inconclusive. Potency is the fitted concentration of half-maximal effect.

SMILES | HepG2 viability | DT40 TDP1 CPT | HT1080 IDH1KD tx | HT1080-NT tox | TGFb SMAD3 inh | TDP1 cell noCPT
CCCCCCNc1c(C(=O)OCC)c(=O)[nH]c2ccccc12 | -8.5% | 16.4µM* | -22.9% | -11.0% | -23.4% | ?
COc1cccc(-n2ccn(CC(=O)c3ccc(F)cc3)c(=O)c2=O)c1 | -7.5% | -1.1% | / | / | ? | 12.9%
COc1ccccc1N1CCN(S(=O)(=O)CCNC(=O)C23CC4CC(CC(C4)C2)C3)CC1 | -17.8% | ? | -26.4% | ? | ? | ?
CCCC(C)(C)C(=O)N1CCC1(C)C(=O)NS(=O)(=O)c1ccc(Br)cc1 (centres undefined) | 5.2% | -30.0% | 0.9% | 11.6% | 19.9% | -1.6%
CCCCCCCCCCCC(=O)NC(C(=O)OCC)C(O)c1cccc([N+](=O)[O-])c1 (centres undefined) | -72.1% | 16.4µM* | ? | ? | ? | 23.1µM*
CCc1ccc(NC(=O)CC2C(=O)N(c3ccc(C)cc3)C(=O)N2CCc2ccncc2)cc1 (centres undefined) | -17.1% | ? | -13.9% | -21.0% | ? | 23.1µM*
CC1CC(C)CN(C(=O)CSc2ncnc3sccc23)C1 (centres undefined) | -20.9% | -12.3% | -5.1% | -0.3% | 2.4% | -13.6%
C[C@@](N)(C(=O)O)c1ccc(P(=O)(O)O)cc1 | / | 11.2% | / | / | / | -7.8%
Cc1cccc(Nc2nc(N)nc(-c3oc4ccccc4c3C)n2)c1 | -25.6% | ? | ? | ? | -28.5% | 25.9µM*
O=[N+]([O-])c1ccc2[nH]cc(S(=O)(=O)N3CCN(c4cccc(Cl)c4)CC3)c2c1 | -39.6% | ? | 23.1µM* | 20.6µM* | ? | -13.6%
CCCCCCSc1nc2c(c(=O)[nH]c(=O)n2C)n1C | 1.3% | ? | 4.7% | ? | 5.1% | 20.6µM*
O=c1oc2cc(OCCO)ccc2c2c1CCCC2 | -2.8% | 11.8% | 15.0% | 8.8% | 1.2% | 12.1%
O=C(N/N=C(\c1ccccc1)c1ccccn1)c1ccccc1Cl | -47.8% | ? | ? | -15.2% | ? | ?
Cc1sc(NC(=O)C2=COCCO2)nc1-c1ccc(F)cc1 | -6.4% | 16.4µM* | -13.1% | 2.2% | 0.0% | 20.6µM*
CC(C)=CCN1CCN(Cc2cnc(-c3ccccc3)s2)CC1CCO (centres undefined) | -17.8% | 25.9µM* | 0.3% | 0.0% | -16.2% | ?
COc1cccc(CNC(=O)CN(C)S(=O)(=O)c2ccc3c(c2)n(C)c(=O)c(=O)n3C)c1 | 4.9% | 6.5% | 11.6% | 3.0% | 5.3% | 19.1%
Cc1c(C)c2ccc(OCC(=O)N3CCN(C(=O)C4COc5ccccc5O4)CC3)cc2oc1=O (centres undefined) | -29.6% | ? | -13.2% | 0.7% | 4.7% | 2.31µM*
COc1ccccc1N1C(C)=CC(=C(C#N)c2nc3ccccc3s2)C=C1C | -24.5% | 8.2µM* | -11.5% | -12.8% | 7.1% | 13µM*
CCOc1cccc(C2NC(=S)NC(C)=C2C(=O)Nc2ccccc2)c1 (centres undefined) | -24.1% | ? | ? | ? | ? | 23.1µM*
CCc1ccc2nc(SCC(=O)Nc3nnc(C)s3)c(C)cc2c1 | -6.2% | 9.2µM* | -3.1% | -4.4% | 39.2% | ?
CCN(CC)CCC(c1cc(OC)c(OC)c(OC)c1)c1c(OC)cc(OC)c2c(C)cc(=O)oc12 (centres undefined) | -27.6% | 9.2µM* | -5.3% | -3.7% | ? | 23.1µM*
CCc1ccc2c(Cl)c(C(=O)N/N=C/c3c[nH]c4ccccc34)sc2c1 | -3.4% | 20.6µM* | 1.9%[9.24 µM] | ? | ? | ?
COC(=O)C[C@H]1c2cc(C(F)(F)F)ccc2S(=O)(=O)N1c1ccc(N(C)C)cc1 | 11.2% | 13µM* | 1.4% | -0.3% | 0.9% | 10.3µM*
CC1CCN(C(=O)C2CCN(C(=O)c3cc4sccc4n3Cc3ccc(F)cc3)CC2)CC1 | -34.8% | 20.6µM* | ? | ? | ? | 18.4µM*
O=C(NCCCc1ccccc1)c1ccc(F)cc1 | -0.9% | 1.2% | 0.1% | -4.5% | 2.4% | -16.4%
SMILES | HepG2 viability | DT40 TDP1 CPT | HT1080 IDH1KD tx | HT1080-NT tox | TGFb SMAD3 inh | TDP1 cell noCPT
CC(=NNC(=O)c1cc(C)nc2ccccc12)c1ccc(N2CCOCC2)cc1 | -0.6% | ? | ? | ? | 0.0% | ?
COC(=O)c1ccc(C(=O)NC(=S)Nc2ccc3nc(SC)sc3c2)cc1 | 8.6% | -26.0% | 1.7% | 23.6% | 9.6% | ?
Cc1cc2ccccn2c1C(=O)c1ccc(S(=O)(=O)N(C)C)cc1 | -15.1% | 18.4µM* | -17.5% | -26.6% | -18.1% | 23.1µM*
Cc1ccc(NC(=O)CSc2nc(C3CCCC3)nc3c2c(=O)n(C)c(=O)n3C)c(C)c1 | -13.7% | -19.9% | / | / | -0.2% | 6.3%
Cc1ccc(CNC(=O)C2CCC(=O)N(CCCN3CCOCC3)C2)cc1 (centres undefined) | 3.0% | -11.5% | -0.1% | -5.2% | 4.3% | 1.5%
COc1ccccc1N1CCN(S(=O)(=O)CCNC(=O)COc2ccc(C(C)C)cc2)CC1 | -34.8% | ? | / | / | ? | 16.4µM*
COc1ccc(OC)c(C(=O)NC(CC(N)=O)c2ccc(N3CCN(c4ccccn4)CC3)c([N+](=O)[O-])c2)c1 (centres undefined) | -2.6% | -15.6% | 4.4% | 13.9% | -6.1% | ?
CCCCC(=O)N(C)c1c(CC)nc2c(OCC(=O)c3ccc(F)cc3)cccn12 | 1.6% | ? | 5.2% | -3.2% | 6.7% | ?
C=C(CCO)C1=CCN(S(=O)C(C)(C)C)[C@@H]1CCO (some centres undefined) | -16.6% | -2.6% | -0.8% | -1.3% | 28.9% | -3.9%
CC(=O)c1ccc(NC(=O)CSc2nc(C3CCCC3)nc3c2c(=O)n(C)c(=O)n3C)cc1 | -0.3% | 5.17µM* | / | / | -1.6% | 5.17µM*
CC(C)(C)c1ccc(CC(=O)N2CCC2(C)C(=O)Nc2ccc3[nH]ncc3c2)cc1 (centres undefined) | -25.9% | 14.6µM* | 2.3% | 5.9% | 62.8% | 9.2µM*
CCOC(=O)c1cc(-c2ccc(C)cc2)n(CC(=O)Nc2cccc(C(C)=O)c2)c1C | -21.6% | -20.9% | / | / | -6.6% | ?
CSCCC(NC(=O)c1ccccc1)C(=O)N1CCN(C(c2ccccc2)c2ccccc2)CC1 (centres undefined) | -6.9% | ? | 17.8% | 0.9% | -29.6% | ?
